CIT2-GFP yeast: alters CIT2-GFP fluorescence in TOR pathway yeast screen; GFP response vs DMSO, % at 10 µM; hit rate 0.065% among 320,000; S. cerevisiae CIT2-GFP strain, flow cytometry, 3 h; 100 means same as DMSO wells;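 active = GFP response relative to DMSO above a set limit, near the screen mean plus 3 SD, cut at about 150% in these data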;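 note: ratio of well median GFP fluorescence to mean of DMSO wells on the plate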
AGP1 TOR yeast: yeast TOR pathway AGP1-GFP modulation | S. cerevisiae AGP1-GFP multiplex flow cytometry, 3 h; GFP as percent of DMSO wells | GFP response vs DMSO, % at 10 µM | hit rate 0.02% among 320,000;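 active = GFP response relative to DMSO above a set limit, near screen average plus 3 SD, cut at about 150% in these data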;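 note: median GFP channel fluorescence of the gated AGP1 strain per well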
LAP4-GFP MLPCN: yeast TOR pathway LAP4-GFP modulation; S. cerevisiae LAP4-GFP multiplex, flow cytometry GFP, 3 h; median GFP as percent of DMSO wells; GFP response vs DMSO, % at 10 µM; hit rate 0.34% among 320,000; AID 2023;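 active = GFP response vs DMSO above a set limit, about the screen mean plus 3 SD, cut at about 150% in these data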
MEP2 TOR yeast: modulators of TOR pathway MEP2-GFP in S. cerevisiae | AID 2016 | hit rate 0.51% among 330,000 | GFP response vs DMSO, % at 10 µM | S. cerevisiae MEP2-GFP strain, flow cytometry GFP, 3 h; 100% = DMSO control level;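 active = GFP response versus DMSO above a set limit, roughly screen mean plus 3 SD, cut at about 180% in these data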;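 note: median GFP fluorescence of the barcode-gated MEP2-GFP cells per well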
RPL19A-GFP yeast: yeast TOR pathway RPL19A-GFP modulation. S. cerevisiae RPL19A-GFP strain, flow cytometry, 3 h; active compounds read low. percent response vs DMSO, % at 10 µM. hit rate 0.3% among 330,000. AID 2025;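 active = percent response vs DMSO below 50%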;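 note: median channel GFP fluorescence of the barcoded RPL19A-GFP strain; ratio of sample median GFP to plate DMSO average so 100% = DMSO; lower means less RPL19A-GFP as with rapamycin TOR inhibition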
LAP4-GFP pick2: yeast LAP4-GFP modulation, second cherry pick; shares compounds with LAP4-GFP MLPCN; AID 2621; GFP response vs DMSO, % at 10 µM; hit rate 20% among 590; S. cerevisiae LAP4-GFP strain, flow cytometry GFP, 3 h;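 active = GFP signal as percent of the solvent control above about 150%, meaning raised reporter expression, limit read from the data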;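 note: ratio of well median GFP fluorescence to plate DMSO mean so 100% = DMSO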
MEP2 cherry2: second confirmation of modulators of TOR reporter MEP2-GFP in yeast; S. cerevisiae MEP2-GFP strain, flow cytometry GFP, 3 h; GFP response vs DMSO, % at 10 µM; hit rate 10% among 590; shares compounds with LAP4-GFP MLPCN;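 active = GFP signal above 150% of the solvent control wells, that is a rise of more than half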;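 note: median channel GFP fluorescence of all gated yeast cells per well; ratio of median GFP to plate DMSO average so 100% = DMSO level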
RPL19A-GFP pick2: reconfirmed modulator of RPL19A-GFP TOR reporter in yeast. S. cerevisiae RPL19A-GFP strain, flow cytometry GFP, 3 h; active compounds read low; 100% means same as DMSO wells. GFP response vs DMSO, % at 10 µM. hit rate 3% among 590. AID 2623. shares compounds with LAP4-GFP MLPCN;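 active = under 65% GFP response relative to DMSO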;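 note: median GFP channel fluorescence per well over the all cells gate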
CIT2-GFP pick2: yeast CIT2-GFP TOR reporter modulation, second cherry pick | AID 2624 | hit rate 8% among 590 | S. cerevisiae CIT2-GFP strain, flow cytometry GFP, 3 h; DMSO control wells read 100% | shares compounds with LAP4-GFP MLPCN | GFP response vs DMSO, % at 10 µM;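 active = GFP response vs DMSO above about 150%, limit read from the data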;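 note: median green fluorescence per well over all gated yeast cells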
AGP1-GFP pick2: reconfirmed modulator of AGP1-GFP TOR reporter in yeast. shares compounds with LAP4-GFP MLPCN. S. cerevisiae AGP1-GFP strain, flow cytometry GFP, 3 h. percent response vs DMSO, % at 10 µM. 590 tested, under 10 active;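 active = over 150 percent of DMSO response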;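 note: median GFP channel fluorescence over all cells without mother daughter split; sample median GFP divided by mean DMSO control so 100% equals DMSO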
s288c autofluor: compound is autofluorescent in yeast s288c cells; shares compounds with LAP4-GFP MLPCN; S. cerevisiae s288c, 520 nm autofluorescence, flow cytometry, 3 h; active compounds read high; zero means same as solvent-only cells; fluorescence change (kMESF span) at 33 µM; 610 tested, under 10 active; AID 2757;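 active = fluorescence span over the dose series, or activity score, above about 33, limit read from the data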
Yeast autofl DR: TOR screen hit shows autofluorescence in yeast s288c. S. cerevisiae s288c parental, compound autofluorescence, flow cytometry, 3 h. fluorescence change (span) at 33 µM. AID 488829. 110 tested, under 10 active. shares compounds with LAP4-GFP MLPCN;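 active = fluorescence change span, or the activity score built from it, above 25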
TORC1 bypass: wildtype yeast growth loss with TORC1 bypass cells unaffected; S. cerevisiae BY4741 spot growth rating, 48-72 h; active compounds read low; shares compounds with LAP4-GFP MLPCN; 120 tested, under 10 active; AID 504456; growth rating (0-3) at 30 µM;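 active = growth rating at most 1 for wild type yeast while the TORC1 bypass strain still grows fully, rated 3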
The depositor's hits bear a star; x = no result shown; [ ] = remark or other dose. Rows were chosen to be rich in hits. Some 0.89% of all compounds tested hit in one or more screens of this group.

SMILES | CIT2-GFP yeast | AGP1 TOR yeast | LAP4-GFP MLPCN | MEP2 TOR yeast | RPL19A-GFP yeast | LAP4-GFP pick2 | MEP2 cherry2 | RPL19A-GFP pick2 | CIT2-GFP pick2 | AGP1-GFP pick2 | s288c autofluor | others
Fc1ccc(Nc2nc(-c3cccnc3)cs2)cc1 | 92 | 74 | 102 | 149 | 59 | 100 | 102 | 102 | 100 | 97 | x
O=C(O)c1cccc(CN2C(=O)S/C(=C/c3cccc([N+](=O)[O-])c3)C2=O)c1 | 82 | 22 | 103 | 156 | 53 | 98 | 100 | 103 | 103 | 99 | x
O=C(Sc1cccc2cccnc12)c1ccccc1Br | 89 | 82 | 166* | 105 | 94 | x | x | x | x | x | 0.21
CC(C)(C)OC(=O)C[C@H]1C/C=C\C[C@@H](CC(=O)N(CCO)Cc2ccccc2)C(=O)N[C@H](Cc2ccccc2)COC1=O | 93 | 95 | 93 | 95 | 94 | x | x | x | x | x | x
Cc1ccc(S(=O)(=O)Cn2nnnc2C(CC(C)C)N2CCC(C(N)=O)CC2)cc1 (stereo unspecified) | 105 | 98 | 94 | 99 | 107 | x | x | x | x | x | x
Cc1ccc(N2C(=O)CC(Sc3ncn[nH]3)C2=O)cc1C (stereo unspecified) | 91 | 95 | 151* | 90 | 98 | x | x | x | x | x | -0.1
O=C(O)c1ccc(O)cc1O | 91 | 111 | 111 | 104 | 105 | x | x | x | x | x | x
Cc1cccc(Nc2nc(N)c([N+](=O)[O-])c(NCc3ccco3)n2)c1 | 98 | 89 | 101 | 100 | 99 | x | x | x | x | x | x
Cc1cccc2c1NC(=O)/C2=C\C(=O)c1cccs1 | 77 | 82 | 185* | 90 | 88 | x | x | x | x | x | -0.11
Cc1cc(C)c2c(c1)/C(=C/C(=O)c1ccc(Br)s1)C(=O)N2 | 110 | 113 | 106 | 110 | 109 | x | x | x | x | x | -0.1
Cc1cccn2c(=O)c3cc(C#N)c(=N)n(CCCN4CCOCC4)c3nc12 | 78 | 74 | 78 | 115 | 63 | 99 | 103 | 99 | 97 | 98 | x
COc1ccc(/C=C/C(=O)NC(=S)NNC(=O)c2cnccn2)cc1 | 94 | 93 | 225* | 122 | 98 | x | x | x | x | x | 2.2 | Yeast autofl DR=0.57;TORC1 bypass=3
COc1cc(SSc2cc(OC)cc([N+](=O)[O-])c2N)c(N)c([N+](=O)[O-])c1 | 108 | 88 | 236* | 83 | 58 | x | x | x | x | x | 1
Cc1ccc(C)c(NC(=O)COC(=O)CCCN=C2NS(=O)(=O)c3ccccc32)c1 | 93 | 97 | 94 | 90 | 97 | x | x | x | x | x | x
Cc1ccc(S(=O)(=O)N2CCN(CCc3ccccc3)CC2)c(C)c1 | 104 | 102 | 100 | 108 | 101 | x | x | x | x | x | x
CCN1/C(=C/C(C)=C/c2sc3ccccc3[n+]2CC)Sc2ccccc21 | 61 | 69 | 188* | 102 | 50 | x | x | x | x | x | 2.1
O=C1Nc2ccccc2/C1=C\C(=O)c1ccccc1 | 80 | 85 | 226* | 91 | 80 | x | x | x | x | x | 0.4
CC(C)N(C(=O)COC(=O)c1ccc(Cl)c(S(N)(=O)=O)c1)C(C)C | 82 | 113 | 174* | 105 | 82 | 102 | 105 | 102 | 98 | 103 | x
COc1cccc(NC(=O)CC(=O)c2ccccc2)c1 | 96 | 91 | 98 | 100 | 97 | 106 | 103 | 100 | 93 | 94 | x
CCOC(=O)C1=C(C)N=C2SC(C(=O)OC)=CC(=O)N2C1c1cccc(OC)c1 (stereo unspecified) | 101 | 105 | 98 | 91 | 103 | x | x | x | x | x | x
O=C1NC(Cc2ccc(O)cc2)c2nc3ccc(Br)cc3c(=O)n2-c2ccc(Cl)cc21 (stereo unspecified) | 86 | 94 | 90 | 99 | 95 | x | x | x | x | x | x
CC1CN(C(=O)c2ccccc2OCc2ccc(Cl)cc2Cl)CC(C)O1 (stereo unspecified) | 92 | 92 | 92 | 88 | 93 | x | x | x | x | x | x
CC1CCC(C(C)C)C(OP(=O)(c2ccc(N(C)C)cc2)C(O)c2cccnc2)C1 (stereo unspecified) | 234*[may fluoresce green] | 113 | 150 | 232*[may fluoresce green] | 119 | 95 | 108 | 102 | 106 | 103 | x
CC1CCN(c2nc3c(N)ncnc3n2[C@@H]2O[C@H](CO)[C@@H](O)[C@H]2O)CC1 | 98 | 107 | 101 | 98 | 100 | x | x | x | x | x | x
COC(=O)C(C(=O)Nc1nc2ccccc2s1)C1CCCC1 (stereo unspecified) | 102 | 103 | 93 | 103 | 108 | x | x | x | x | x | x
SMILES | CIT2-GFP yeast | AGP1 TOR yeast | LAP4-GFP MLPCN | MEP2 TOR yeast | RPL19A-GFP yeast | LAP4-GFP pick2 | MEP2 cherry2 | RPL19A-GFP pick2 | CIT2-GFP pick2 | AGP1-GFP pick2 | s288c autofluor | others
CCCCC(=O)NC(=S)NNC(=O)CCc1ccccc1 | 109 | 102 | 150* | 109 | 101 | 139 | 105 | 104 | 123 | 97 | 0.4
Cc1ccc2c(c1)c1c3n2CCN(C(=O)CN2CCN(C)CC2)C3CCC1 (stereo unspecified) | 96 | 93 | 92 | 94 | 95 | x | x | x | x | x | x
O=C1N[C@@H](Cc2ccccc2)C(=O)N2[C@H]3Nc4ccccc4[C@@]3([C@]34C[C@H]5C(=O)N[C@@H](Cc6ccccc6)C(=O)N5[C@H]3Nc3ccccc34)C[C@@H]12 | 99 | 103 | 91 | 98 | 99 | x | x | x | x | x | x
COc1cccc(-c2cc(Nc3cc(C)[nH]n3)nc(NCc3ccccc3)n2)c1 | x | x | x | x | x | x | x | x | x | x | x | TORC1 bypass=3
CCOc1ccccc1-c1nc(CN2CCCN(C(=O)c3ccco3)CC2)c(C)o1 | 97 | 96 | 89 | 90 | 98 | x | x | x | x | x | x
COC(=O)c1ccc(/C=C(\C#N)c2nc3ccccc3s2)cc1 | 99 | 90 | 100 | 101 | 94 | x | x | x | x | x | x
O=C(NCc1ccccn1)C(=O)NCC1OCCN1C(=O)c1ccc(Cl)cc1 (stereo unspecified) | 101 | 89 | 83 | 95 | 94 | x | x | x | x | x | x
Cc1cc(C)nc(Nc2n[nH]c(COc3ccccc3)n2)n1 | 101 | 25 | 88 | 167 | 62 | 101 | 107 | 99 | 104 | 96 | x
CCCS(=O)(=O)c1nnnn1-c1cccc(OC)c1 | 67 | 79 | 204* | 90 | 80 | x | x | x | x | x | 2
COc1cccc2cc(C(=O)N3CCCCCCC3)c(=O)oc12 | 99 | 94 | 96 | 104 | 102 | x | x | x | x | x | x
